Laboratory results: publication PMC5540273 (PLoS ONE, 2017)

System: ADCK4
Settings: concentration: 1 μM, replicates: in singlicate; n = 1
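Further: KINOMEscan kinase panel screen.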

Question: How did the “%Inh” value turn out when COc1ccc(NC(=O)c2ccoc2)cc1-c1ccc(C(=O)NCC2CC2)cc1 [GW810437] was run?
Answer: 0%

Question: How did the “%Inh” value turn out when CC(=O)Nc1cn2nc(Oc3cccc(NC(=O)c4cccc(C(F)(F)F)c4)c3)ccc2n1 was run?
Answer: 9%

Question: How did the “%Inh” value turn out when Cc1ccc(C)c(NC(=O)Nc2ccc(C)c(-c3ccc(C(=O)Nc4ccncc4)cc3)c2)c1 [GSK1398473] was run?
Answer: 25%

Question: For CN(C)c1ncnc2nc[nH]c12 [SKF-31736], which “%Inh” value is on record?
Answer: 19%

Question: Which “%Inh” value does the source give for Cc1ccc(O)cc1Nc1ccnc2cc(-c3ccc(CN4CCCCC4)o3)ccc12 [GW557777] here?
Answer: 88%

Question: For Cl.Cl.NCC(NC(=O)c1cc(-c2cccnc2)c(-c2ccnc3[nH]ccc23)s1)c1ccccc1 (centres unmarked) [GSK1323434], which “%Inh” value is on record?
Answer: 71%

Question: With CC(C)NCC(Cc1ccccc1)NC(=O)c1cc(Br)c(-c2ccnc3[nH]ccc23)s1.Cl.Cl (centres unmarked) [GSK1383281] as the molecule, how does the “%Inh” value read?
Answer: 87%

Question: COc1cccc(NC(=O)NCCNc2ccnc(Nc3ccc(F)cc3)n2)c1 [GSK1379879] was tested. Which “%Inh” value did it give?
Answer: 41%

Question: For Cc1cc(-c2ccnc(Nc3cccc(C#N)c3)n2)cc(C)c1O [GSK1440913], which “%Inh” value is on record?
Answer: 72%

Question: How did the “%Inh” value turn out when Cc1ccc(O)cc1Nc1ccnc2ccc(C(C)(C)C)cc12 [GW856805] was run?
Answer: 88%

Question: How did the “%Inh” value turn out when O=C(Nc1n[nH]c2nc(-c3ccccc3)ccc12)C1CC1 [SB-708999] was run?
Answer: 12%

Question: Cl.Cl.NC(CNC(=O)c1cc(Br)c(-c2ccnc3[nH]ccc23)s1)c1ccccc1 (centres unmarked) [GSK1322949] was tested. Which “%Inh” value did it give?
Answer: 76%

Question: With Cn1cc(-c2cnc(N)c3c(-c4ccc5c(c4)CCN5C(=O)Cc4ccccc4)csc23)cn1 [GSK2593074] as the molecule, how does the “%Inh” value read?
Answer: 0%

Question: For O=C1NC(=O)C(c2ccccc2Cl)=C1Nc1cccc(Cl)c1 [SB-342409], which “%Inh” value is on record?
Answer: 0%

Question: For COc1ccc(C2=C(Nc3cccc(O)c3)C(=O)NC2=O)cc1 [SB-390766], which “%Inh” value is on record?
Answer: 9%

Question: Which “%Inh” value does the source give for CN(C)CCNS(=O)(=O)c1ccc(-c2ccnc3[nH]ccc23)cc1 [GSK977620] here?
Answer: 0%

Question: With CC(C)c1nc(-c2cccc(NS(=O)(=O)c3c(F)cccc3F)c2)c(-c2ccnc(Nc3ccc(N4CCOCC4)nc3)n2)s1.Cl [GSK1723980] as the molecule, how does the “%Inh” value read?
Answer: 100%

Question: With CCn1cnc2c(NCc3ccccc3)ncnc21 [SKF-96418] as the molecule, how does the “%Inh” value read?
Answer: 0%

Question: COC(=O)Nc1nc2cc(Oc3ccc(NC(=O)Nc4cccc(SC)c4)cc3)ccc2[nH]1.Cl [GW697999] was tested. Which “%Inh” value did it give?
Answer: 48%

Question: For O=C(Nc1n[nH]c2nc(-c3cccc(O)c3)ccc12)C1CC1 [SB-711805], which “%Inh” value is on record?
Answer: 0%

Question: For CN(c1ccc(F)c(NC(=O)c2cccc(OC(C)(C)C#N)c2Cl)c1)c1ccc2nc(NC(=O)C3CC3)sc2n1, which “%Inh” value is on record?
Answer: 0%

Question: Cc1nn2c(=O)cc(N3CCO[C@H](C)C3)nc2n1Cc1cccc(Cl)c1Cl [GSK2373693] was tested. Which “%Inh” value did it give?
Answer: 2%

Question: With Cl.O=C(Nc1ccc(Oc2ccc3[nH]c(NC(=O)c4ccco4)nc3c2)cc1)Nc1cc(C(F)(F)F)ccc1F [GW683134] as the molecule, how does the “%Inh” value read?
Answer: 0%

Question: Which “%Inh” value does the source give for N#CC1(c2cccc(C(=O)Nc3cccc(Oc4ccc5nc(NC(=O)C6CC6)sc5n4)c3)c2)CC1 here?
Answer: 2%

Question: COC(=O)Nc1nc2ccc(Oc3ccc(CC(=O)Nc4cc(C(F)(F)F)ccc4F)cc3)cc2[nH]1 [GW680903] was tested. Which “%Inh” value did it give?
Answer: 42%

Question: With O=C(Nc1n[nH]c2nc(-c3ccccc3O)ccc12)C1CC1 [SB-711880] as the molecule, how does the “%Inh” value read?
Answer: 17%

Question: How did the “%Inh” value turn out when CNc1nccc(-c2ccc3c(N)n[nH]c3c2)n1 [GSK2206003] was run?
Answer: 26%

Question: O=C(Nc1n[nH]c2cc(-c3cccs3)ccc12)C1CC1 [SB-731284] was tested. Which “%Inh” value did it give?
Answer: 0%

Question: Which “%Inh” value does the source give for CC(C)(C)c1ccc(C(=O)Nc2cn3cc(-n4ccnc4)ccc3n2)cc1 here?
Answer: 19%

Question: Which “%Inh” value does the source give for Cc1ccc(Nc2ccnc(Nc3ccc(C)c(F)c3)n2)cc1O.Cl [GW582868] here?
Answer: 74%

Question: How did the “%Inh” value turn out when Fc1cc(Cl)ccc1Nc1ccnc2cc(-c3ccc(CN4CCOCC4)o3)ccc12 [GW560109] was run?
Answer: 13%

Question: For Nc1cccc(-c2ccc3c(N)n[nH]c3c2)c1 [GSK2193613], which “%Inh” value is on record?
Answer: 16%

Question: For Nc1ncnc2scc(-c3ccc(NC(=O)Cc4cc(F)ccc4F)cc3)c12.O=C(O)C(F)(F)F [SB-731254-M], which “%Inh” value is on record?
Answer: 3%

Question: COc1cccc(-c2nc(-c3ccccc3)[nH]c2-c2ccncc2)c1 [SB-610250] was tested. Which “%Inh” value did it give?
Answer: 77%

Question: How did the “%Inh” value turn out when Cc1cccc(Nc2nc(NCCN)ncc2C(N)=O)c1 [GSK1292139] was run?
Answer: 42%

Question: For CN1CCN(Cc2ccc(NC(=O)Nc3ccc(N(C)c4ccnc(Nc5ccc(CS(C)(=O)=O)cc5)n4)cc3)cc2)CC1.Cl [GW827654], which “%Inh” value is on record?
Answer: 34%

Question: How did the “%Inh” value turn out when CN(c1ccc(NC(=O)Nc2cccc(Cl)c2)cc1)c1ccnc(N)n1.Cl [GW830707] was run?
Answer: 6%

System: AKT1
Settings: concentration: 1 μM, replicates: in singlicate; n = 1

Question: How did the “%Inh” value turn out when COc1ccc(NC(=O)c2ccoc2)cc1-c1ccc(C(=O)NCC2CC2)cc1 [GW810437] was run?
Answer: 15%

Question: For CC(=O)Nc1cn2nc(Oc3cccc(NC(=O)c4cccc(C(F)(F)F)c4)c3)ccc2n1, which “%Inh” value is on record?
Answer: 20%

Question: With Cc1ccc(C)c(NC(=O)Nc2ccc(C)c(-c3ccc(C(=O)Nc4ccncc4)cc3)c2)c1 [GSK1398473] as the molecule, how does the “%Inh” value read?
Answer: 0%

Question: CN(C)c1ncnc2nc[nH]c12 [SKF-31736] was tested. Which “%Inh” value did it give?
Answer: 0%

Question: Which “%Inh” value does the source give for Cc1ccc(O)cc1Nc1ccnc2cc(-c3ccc(CN4CCCCC4)o3)ccc12 [GW557777] here?
Answer: 0%

Question: How did the “%Inh” value turn out when Cl.Cl.NCC(NC(=O)c1cc(-c2cccnc2)c(-c2ccnc3[nH]ccc23)s1)c1ccccc1 (centres unmarked) [GSK1323434] was run?
Answer: 7%

Question: With CC(C)NCC(Cc1ccccc1)NC(=O)c1cc(Br)c(-c2ccnc3[nH]ccc23)s1.Cl.Cl (centres unmarked) [GSK1383281] as the molecule, how does the “%Inh” value read?
Answer: 90%

Question: Which “%Inh” value does the source give for COc1cccc(NC(=O)NCCNc2ccnc(Nc3ccc(F)cc3)n2)c1 [GSK1379879] here?
Answer: 0%

Question: For Cc1cc(-c2ccnc(Nc3cccc(C#N)c3)n2)cc(C)c1O [GSK1440913], which “%Inh” value is on record?
Answer: 0%

Question: How did the “%Inh” value turn out when Cc1ccc(O)cc1Nc1ccnc2ccc(C(C)(C)C)cc12 [GW856805] was run?
Answer: 27%

Question: Which “%Inh” value does the source give for O=C(Nc1n[nH]c2nc(-c3ccccc3)ccc12)C1CC1 [SB-708999] here?
Answer: 14%

Question: Which “%Inh” value does the source give for Cl.Cl.NC(CNC(=O)c1cc(Br)c(-c2ccnc3[nH]ccc23)s1)c1ccccc1 (centres unmarked) [GSK1322949] here?
Answer: 66%

Question: How did the “%Inh” value turn out when Cn1cc(-c2cnc(N)c3c(-c4ccc5c(c4)CCN5C(=O)Cc4ccccc4)csc23)cn1 [GSK2593074] was run?
Answer: 14%

Question: O=C1NC(=O)C(c2ccccc2Cl)=C1Nc1cccc(Cl)c1 [SB-342409] was tested. Which “%Inh” value did it give?
Answer: 0%

Question: For COc1ccc(C2=C(Nc3cccc(O)c3)C(=O)NC2=O)cc1 [SB-390766], which “%Inh” value is on record?
Answer: 0%

Question: For CN(C)CCNS(=O)(=O)c1ccc(-c2ccnc3[nH]ccc23)cc1 [GSK977620], which “%Inh” value is on record?
Answer: 57%

Question: With CC(C)c1nc(-c2cccc(NS(=O)(=O)c3c(F)cccc3F)c2)c(-c2ccnc(Nc3ccc(N4CCOCC4)nc3)n2)s1.Cl [GSK1723980] as the molecule, how does the “%Inh” value read?
Answer: 0%

Question: CCn1cnc2c(NCc3ccccc3)ncnc21 [SKF-96418] was tested. Which “%Inh” value did it give?
Answer: 0%

Question: How did the “%Inh” value turn out when COC(=O)Nc1nc2cc(Oc3ccc(NC(=O)Nc4cccc(SC)c4)cc3)ccc2[nH]1.Cl [GW697999] was run?
Answer: 0%

Question: With O=C(Nc1n[nH]c2nc(-c3cccc(O)c3)ccc12)C1CC1 [SB-711805] as the molecule, how does the “%Inh” value read?
Answer: 0%

Question: How did the “%Inh” value turn out when CN(c1ccc(F)c(NC(=O)c2cccc(OC(C)(C)C#N)c2Cl)c1)c1ccc2nc(NC(=O)C3CC3)sc2n1 was run?
Answer: 2%

Question: Cc1nn2c(=O)cc(N3CCO[C@H](C)C3)nc2n1Cc1cccc(Cl)c1Cl [GSK2373693] was tested. Which “%Inh” value did it give?
Answer: 0%

Question: How did the “%Inh” value turn out when Cl.O=C(Nc1ccc(Oc2ccc3[nH]c(NC(=O)c4ccco4)nc3c2)cc1)Nc1cc(C(F)(F)F)ccc1F [GW683134] was run?
Answer: 0%

Question: Which “%Inh” value does the source give for N#CC1(c2cccc(C(=O)Nc3cccc(Oc4ccc5nc(NC(=O)C6CC6)sc5n4)c3)c2)CC1 here?
Answer: 27%

Question: Which “%Inh” value does the source give for COC(=O)Nc1nc2ccc(Oc3ccc(CC(=O)Nc4cc(C(F)(F)F)ccc4F)cc3)cc2[nH]1 [GW680903] here?
Answer: 0%

Question: Which “%Inh” value does the source give for O=C(Nc1n[nH]c2nc(-c3ccccc3O)ccc12)C1CC1 [SB-711880] here?
Answer: 0%

Question: With CNc1nccc(-c2ccc3c(N)n[nH]c3c2)n1 [GSK2206003] as the molecule, how does the “%Inh” value read?
Answer: 0%

Question: How did the “%Inh” value turn out when O=C(Nc1n[nH]c2cc(-c3cccs3)ccc12)C1CC1 [SB-731284] was run?
Answer: 0%

Question: CC(C)(C)c1ccc(C(=O)Nc2cn3cc(-n4ccnc4)ccc3n2)cc1 was tested. Which “%Inh” value did it give?
Answer: 6%

Question: With Cc1ccc(Nc2ccnc(Nc3ccc(C)c(F)c3)n2)cc1O.Cl [GW582868] as the molecule, how does the “%Inh” value read?
Answer: 0%

Question: With Fc1cc(Cl)ccc1Nc1ccnc2cc(-c3ccc(CN4CCOCC4)o3)ccc12 [GW560109] as the molecule, how does the “%Inh” value read?
Answer: 0%

Question: Which “%Inh” value does the source give for Nc1cccc(-c2ccc3c(N)n[nH]c3c2)c1 [GSK2193613] here?
Answer: 0%

Question: For Nc1ncnc2scc(-c3ccc(NC(=O)Cc4cc(F)ccc4F)cc3)c12.O=C(O)C(F)(F)F [SB-731254-M], which “%Inh” value is on record?
Answer: 0%

Question: With COc1cccc(-c2nc(-c3ccccc3)[nH]c2-c2ccncc2)c1 [SB-610250] as the molecule, how does the “%Inh” value read?
Answer: 0%

Question: With Cc1cccc(Nc2nc(NCCN)ncc2C(N)=O)c1 [GSK1292139] as the molecule, how does the “%Inh” value read?
Answer: 0%

Question: How did the “%Inh” value turn out when CN1CCN(Cc2ccc(NC(=O)Nc3ccc(N(C)c4ccnc(Nc5ccc(CS(C)(=O)=O)cc5)n4)cc3)cc2)CC1.Cl [GW827654] was run?
Answer: 0%

Question: How did the “%Inh” value turn out when CN(c1ccc(NC(=O)Nc2cccc(Cl)c2)cc1)c1ccnc(N)n1.Cl [GW830707] was run?
Answer: 23%
